Results reported in PubChem BioAssay.
Inconclusive results are not listed. Calls of active or inactive are those of the source.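 How the source made its calls, unless noted: active means RAM network inhibition above 8.4% in each of two replicates, 3 SD over the compound average; inconclusive means above 8.4% inhibition in only one replicate; inactive means 8.4% inhibition or less in each replicate.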

How the values were obtained:
[1] = reducers of endogenous Her2 protein level, primary screen, SKBR3 breast tumor cells, AlphaScreen, ATP viability (AID 461;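 active means Her2 level under about 52% in both replicate screens, with viability over 70% of control, limit read from the data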;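 on Her2 level: lower value means less Her2 protein in the cells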;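 on viability: percent of carrier control wells set as 100% viability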); details: 18-24 h, measured here: SKBR3 viability, ATP luminescence, at 10 µM
[2] = molecular target: Receptor tyrosine-protein kinase erbB-2 (Homo sapiens) (UniProt P04626); experiment: as above; details: 18-24 h, at 10 µM, stronger effect = lower value
Receptor tyrosine-protein kinase erbB-2 (Homo sapiens), sequence (P04626 whole entry, looked up): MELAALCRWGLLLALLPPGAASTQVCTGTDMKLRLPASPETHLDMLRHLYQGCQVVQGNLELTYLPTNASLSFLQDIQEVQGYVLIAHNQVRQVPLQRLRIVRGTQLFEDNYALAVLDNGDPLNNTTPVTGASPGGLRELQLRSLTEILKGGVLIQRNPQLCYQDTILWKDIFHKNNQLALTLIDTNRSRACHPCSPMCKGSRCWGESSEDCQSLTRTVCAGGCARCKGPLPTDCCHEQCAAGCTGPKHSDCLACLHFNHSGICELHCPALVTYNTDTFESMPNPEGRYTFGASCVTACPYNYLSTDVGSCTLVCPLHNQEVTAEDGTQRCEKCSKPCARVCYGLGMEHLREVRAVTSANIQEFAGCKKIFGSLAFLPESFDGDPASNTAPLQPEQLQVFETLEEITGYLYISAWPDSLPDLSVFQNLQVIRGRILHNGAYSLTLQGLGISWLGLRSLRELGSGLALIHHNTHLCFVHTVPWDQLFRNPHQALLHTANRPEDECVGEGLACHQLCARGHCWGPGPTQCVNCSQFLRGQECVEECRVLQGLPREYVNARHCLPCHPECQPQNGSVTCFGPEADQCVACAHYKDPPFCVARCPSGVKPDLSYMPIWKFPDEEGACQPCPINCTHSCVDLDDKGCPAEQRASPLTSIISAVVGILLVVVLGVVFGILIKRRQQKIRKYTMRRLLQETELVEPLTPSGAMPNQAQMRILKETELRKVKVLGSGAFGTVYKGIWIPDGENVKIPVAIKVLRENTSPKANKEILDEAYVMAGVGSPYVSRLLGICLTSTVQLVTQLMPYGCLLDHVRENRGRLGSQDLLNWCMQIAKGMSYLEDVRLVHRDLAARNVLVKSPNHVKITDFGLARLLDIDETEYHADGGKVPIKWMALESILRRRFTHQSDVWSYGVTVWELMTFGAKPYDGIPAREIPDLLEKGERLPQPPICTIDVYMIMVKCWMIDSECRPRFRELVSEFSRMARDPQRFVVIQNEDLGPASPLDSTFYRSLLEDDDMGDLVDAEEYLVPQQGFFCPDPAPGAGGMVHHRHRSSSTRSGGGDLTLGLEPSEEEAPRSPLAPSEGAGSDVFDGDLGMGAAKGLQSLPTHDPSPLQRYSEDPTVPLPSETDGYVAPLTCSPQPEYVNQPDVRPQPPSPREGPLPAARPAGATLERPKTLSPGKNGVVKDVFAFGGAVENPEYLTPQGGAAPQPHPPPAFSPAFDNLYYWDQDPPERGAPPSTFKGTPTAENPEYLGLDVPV

[3] = SK-BR-3 cell growth inhibitors, pilot screen, 24 h, human (AID 572;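 active means viability at or below 10% of carrier control in both of two separate runs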;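 further: compound exposure lasted between 18 and 24 h rather than exactly 24 h; 100% = carrier-treated control wells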); details: SK-BR-3 viability, CellTiter-Glo luminescence, at 10 µM, stronger effect = lower value
[4] = HUVEC growth inhibition – cell-based, human, primary screen (AID 575;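 active means viability at or below 30% in both replicate assays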;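 further: 100% = median of untreated cell wells with 0.1% DMSO on each plate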); details: HUVEC proliferation, CellTiter-Glo luminescence, 72 h; at 10 µM; stronger effect = lower value
[5] = growth inhibitors of H69AR lung tumor, primary screen, human, duplicate replicates (AID 580;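 active means viability at or under a set limit in both replicates, limit being median viability minus 3 SD, cut at about 48% in these data, passing the limit was not always enough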;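 further: 100% = mean luminescence of untreated wells and 0% = no signal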); details: H69AR lung tumor cells viability, ATP luminescence, 72 h; at 10 µM; stronger effect = lower value
[6] = reversal of MRP1-mediated doxorubicin resistance, pilot screen, H69AR cells, doxorubicin co-treatment (AID 601;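 active means viability loss from added drug above about 55%, and viability with drug at most 40%, in both replicates, limit read from the data, passing the limit was not always enough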); details: CellTiter-Glo, 72 h, at 10 µM; for differential viability (reversal): stronger effect = higher value
[7] = 384-well plate pilot, post-Golgi transport modulator project, inhibition of yeast transport mutant growth (AID 636; in the data active means inhibition above about 31%); details: absorbance 615 nm, about 18 h, stronger effect = higher value
[8] = growth suppression of yeast trafficking mutant, preliminary HTS, modulators of trafficking downstream of Golgi apparatus project, 1536-format plate, OD 615 nm (AID 637; in the data active means inhibition above about 30%); details: yeast transport mutant growth, absorbance 615 nm, 18 h; stronger effect = higher value
[9] = OD615 S. cerevisiae growth inhibition, permissive medium, pilot counter-assay, permissive growth control for S. cerevisiae lifespan shortening project (AID 705;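 active means growth inhibition above 25% in both replicates, a cutoff set 3 SD above the mean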); details: OD615, 24 h, at 10 µM, stronger effect = higher value
[10] = Restrictive medium S. cerevisiae growth inhibition, OD615, pilot screen of yeast lifespan reduction project, restrictive growth control (AID 706;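 active means growth inhibition above a set limit, 3 SD over mean compound inhibition, in both replicates, cut at about 43% in these data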;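 further: modified DeaD lifespan yeast strain shifted to restrictive glucose medium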); details: OD615, 48 h, at 10 µM, stronger effect = higher value
[11] = viability gain of MRP-1-high H69AR cells under doxorubicin, pilot screen, MRP-1 activator project, CellTiter-Glo, duplicate (AID 807;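 active means viability increase at or above a cutoff of the median across tested compounds plus 3 SD, cut at about 8.5% in these data, passing the limit was not always enough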;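 further: compound pretreatment 18-22 h then 72 h combined with doxorubicin; 0% = doxorubicin alone and 100% = vehicle without doxorubicin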); details: H69AR viability with doxorubicin, CellTiter-Glo luminescence; at 10 µM; stronger effect = higher value
[12] = growth suppression of beta-catenin knockout HCT116, pilot screen, human colon tumor cells (AID 823;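 active means cell viability at or below a set limit in both duplicate runs, the limit being the all-compound median minus 4 SD, cut at about 23% in these data, passing the limit was not always enough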;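 further: 0% = wells killed by 20 µM Hyamine and 100% = untreated DMSO cell wells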); details: CellTiter-Glo, 60 h, at 10 µM, stronger effect = lower value
[13] = growth suppression of PTEN-deleted HCT116, pilot screen, cell-based, HCT116 clonal line, CellTiter-Glo (AID 824;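 active means viability at or below 27.92% in each of two runs, the all-compound median minus 4 SD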;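 further: 0% = 20 µM Hyamine control and 100% = vehicle cell control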); details: 60 h, at 10 µM, stronger effect = lower value
[14] = inhibitors of the yeast RAM network, pilot screen, dse1pr::URA3 reporter, 5-FOA selection (AID 869;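 active means inhibition over a set limit, the all-compound mean plus 3 SD, in both replicate runs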;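 further: 0% = DMSO wells with no growth and 100% = 10 µM 1-NA-PP1 with full growth; RAM network block rescues cells from 5-FOA so hits raise OD615 growth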); details: S. cerevisiae dse1pr::URA3 5-FOA growth, OD615, 2 d; at 10 µM; stronger effect = higher value; strain carries analog-sensitive mutant Cbk1 kinase
[15] = RAM signaling pathway blockade in yeast – S. cerevisiae, Pdr1DBD-CYC8 efflux-inhibited sensitized strain, primary screen (AID 1298);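 further: 0% = DMSO untreated cells without growth and 100% = 10 µM 1-NA-PP1 full growth; higher means more yeast growth rescued from 5-FOA killing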; details: S. cerevisiae cbk1-as DSE1-URA3 strain, 5-FOA growth OD615, 2 d; at 50 µM; stronger effect = higher value
[16] = H69AR cells + 2 uM doxorubicin, measured here: viability with 2 uM doxorubicin, stronger effect = lower value
[17] = H69AR cells, compound alone cytotoxicity

COc1ccc(-c2noc(COc3ccc(Cl)c(C)c3)n2)cc1
88.4%: viability [6, 17]
91%: viability [1]
active: inhibition [14] 6.36%
inactive: Her2 level [2] 115% | viability [3] 91% | viability [4] 99.6% | viability [5] 88.4% | differential viability (reversal) ([6]; H69AR cells + 2 uM doxorubicin) 4.7% | inhibition [7] -5.07% | inhibition [8] -7.38% | growth inhibition [9] -7.56% | growth inhibition [10] -29% | viability increase [11] 0.12% | viability [12] 101% | viability [13] 91.5% | RAM network inhibition [15] 8.54%
83.7%: viability [6, 16]

CC(C)n1c(CN2CCN(C)CC2)nc2c1c(=O)n(C)c(=O)n2C
inactive: Her2 level [2] 86% | viability [3] 95.5% | viability [4] 93.8% | viability [5] 98.5% | differential viability (reversal) ([6]; H69AR cells + 2 uM doxorubicin) 9.28% | inhibition [7] -7.57% | inhibition [8] 1.8% | growth inhibition [9] -7.82% | growth inhibition [10] 4.92% | viability increase [11] 0.07% | viability [12] 101% | viability [13] 103% | inhibition [14] 0.885% | RAM network inhibition [15] 5.22%
98.5%: viability [6, 17]
89.2%: viability [6, 16]
95.5%: viability [1]

CCOC(=O)Cn1c(=O)c(-c2ccccc2N)nc2ccccc21
75.6%: viability [6, 17]
inactive: Her2 level [2] 84.5% | viability [3] 101% | viability [4] 85.3% | viability [5] 75.6% | differential viability (reversal) ([6]; H69AR cells + 2 uM doxorubicin) -6.16% | inhibition [7] -5.6% | inhibition [8] -2% | growth inhibition [9] 2.3% | growth inhibition [10] 0.83% | viability increase [11] -1.72% | viability [12] 108% | viability [13] 98.8% | inhibition [14] 2.16% | RAM network inhibition [15] 3.47%
81.7%: viability [6, 16]
101%: viability [1]

COc1cc2c(cc1OC)-c1nnc(-c3cccs3)n1C(C)(C)C2
99.1%: viability [6, 16]
64.5%: viability [1]
inactive: Her2 level [2] 95.5% | viability [3] 64.5% | viability [4] 114% | viability [5] 102% | differential viability (reversal) ([6]; H69AR cells + 2 uM doxorubicin) 2.48% | inhibition [7] 0.13% | inhibition [8] -4.17% | growth inhibition [9] -11.8% | growth inhibition [10] -8.72% | viability increase [11] -2.78% | viability [12] 90.4% | viability [13] 80.6% | inhibition [14] 0.115% | RAM network inhibition [15] 0.94%
102%: viability [6, 17]

CCOCCn1c(CN2CCN(CC)CC2)nc2c1c(=O)n(C)c(=O)n2C
91.8%: viability [6, 17]
87.1%: viability [6, 16]
121%: viability [1]
inactive: Her2 level [2] 109% | viability [3] 121% | viability [4] 94.2% | viability [5] 91.8% | differential viability (reversal) ([6]; H69AR cells + 2 uM doxorubicin) 4.7% | inhibition [7] -1.6% | inhibition [8] -4.33% | growth inhibition [9] 5.99% | growth inhibition [10] 1.91% | viability increase [11] -1.7% | viability [12] 103% | viability [13] 97.6% | inhibition [14] 1.31% | RAM network inhibition [15] -1.34%

Cc1nnc(SCC(=O)Nc2sc3c(c2C#N)CCCC3)[nH]c1=O
102%: viability [6, 17]
95.5%: viability [1]
97.4%: viability [6, 16]
inactive: Her2 level [2] 91.5% | viability [3] 95.5% | viability [4] 88.3% | viability [5] 102% | differential viability (reversal) ([6]; H69AR cells + 2 uM doxorubicin) 4.41% | inhibition [7] -3.38% | inhibition [8] -4.83% | growth inhibition [9] 1.05% | growth inhibition [10] 10.9% | viability increase [11] -2.28% | viability [12] 103% | viability [13] 101% | inhibition [14] 0.455% | RAM network inhibition [15] 3.34%

CCn1cc(C2=NOC(C(=O)Nc3c(C)nn(Cc4ccc(F)cc4)c3C)C2)c(C)n1 (stereo not given)
88.2%: viability [6, 17]
87.1%: viability [6, 16]
76.5%: viability [1]
inactive: Her2 level [2] 86.5% | viability [3] 76.5% | viability [4] 86.2% | viability [5] 88.2% | differential viability (reversal) ([6]; H69AR cells + 2 uM doxorubicin) 1.12% | inhibition [7] -1.41% | inhibition [8] 1.67% | growth inhibition [9] -11.1% | growth inhibition [10] 2.07% | viability increase [11] 1.43% | viability [12] 95.2% | viability [13] 103% | inhibition [14] 1.9% | RAM network inhibition [15] 1.61%

CC1CCc2nn(CC(=O)NCc3ccc(F)cc3)cc2C1 (stereo not given)
inactive: Her2 level [2] 102% | viability [3] 122% | viability [4] 79.4% | viability [5] 89.4% | differential viability (reversal) ([6]; H69AR cells + 2 uM doxorubicin) -4.28% | inhibition [7] -0.51% | inhibition [8] -2.33% | growth inhibition [9] -3.91% | growth inhibition [10] 8.68% | viability increase [11] -2.02% | viability [12] 86.4% | viability [13] 87.6% | inhibition [14] -0.73% | RAM network inhibition [15] 1.16%
122%: viability [1]
89.4%: viability [6, 17]
93.6%: viability [6, 16]

COc1cccc(C2C(C(N)=O)=C(C)Nc3nc(-c4ccccc4Cl)nn32)c1 (stereo not given)
76.4%: viability [6, 16]
inactive: Her2 level [2] 92.5% | viability [3] 79.5% | viability [4] 69.3% | viability [5] 92.1% | differential viability (reversal) ([6]; H69AR cells + 2 uM doxorubicin) 15.7% | inhibition [7] -5.33% | inhibition [8] -2.83% | growth inhibition [9] -0.045% | growth inhibition [10] -2.87% | viability increase [11] -2.66% | viability [12] 67.2% | viability [13] 72.2% | inhibition [14] -0.135% | RAM network inhibition [15] 2.34%
79.5%: viability [1]
92.1%: viability [6, 17]

CCOC(=O)C1=C(C)N(C)C(=O)NC1c1ccccc1OC (stereo not given)
110%: viability [6, 16]
97%: viability [1]
175%: viability [6, 17]
inactive: Her2 level [2] 88% | viability [3] 97% | viability [4] 88.2% | viability [5] 175% | differential viability (reversal) ([6]; H69AR cells + 2 uM doxorubicin) 64.2% | inhibition [7] -8.24% | inhibition [8] 2.46% | growth inhibition [9] -4.28% | growth inhibition [10] -3.44% | viability increase [11] 0.16% | viability [12] 97.9% | viability [13] 93.4% | inhibition [14] 0.97% | RAM network inhibition [15] 2.01%
